“And” between values parts separate entries of the source, which are not always exact repeats. Identical values can stand only once. Records with an inconclusive call do not appear. The source holds several records for some structures; these can differ, active in one and inactive in another. The source made the active and inactive calls. The calls were made as follows: active = hit-call score of the fitted dose curve at least 0.9, where 1 is the maximum; inconclusive = response in the unintended direction; inactive = score below 0.9.
Columns and labels:
[1] = target: Cellular tumor antigen p53 (Homo sapiens) (UniProt P04637); assay: TOX21_p53_BLA_p2_ratio: Tox21 HCT-116 p53 Agonism Beta-lactamase Assay, Ratio, Phase 2 (AID 2283592)
Sequence of Cellular tumor antigen p53 (Homo sapiens) (P04637 whole entry, looked up): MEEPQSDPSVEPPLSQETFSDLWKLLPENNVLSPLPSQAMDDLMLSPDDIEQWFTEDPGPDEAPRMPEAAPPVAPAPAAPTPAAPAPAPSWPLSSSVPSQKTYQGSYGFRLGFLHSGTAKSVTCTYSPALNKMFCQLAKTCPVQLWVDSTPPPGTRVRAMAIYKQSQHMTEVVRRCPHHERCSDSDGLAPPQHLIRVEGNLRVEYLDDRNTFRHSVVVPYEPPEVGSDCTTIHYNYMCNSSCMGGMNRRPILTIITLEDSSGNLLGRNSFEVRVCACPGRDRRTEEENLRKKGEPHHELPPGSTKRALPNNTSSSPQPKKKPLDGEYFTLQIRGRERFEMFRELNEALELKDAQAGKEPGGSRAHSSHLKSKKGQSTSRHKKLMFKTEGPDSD
Method in brief: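 HCT116 cells carrying a p53-responsive beta-lactamase reporter were plated, incubated 5 h at 37C, then dosed with compounds in DMSO (217-fold dilution) for 16 h. CCF4-AM substrate was added for 2 h at room temperature; the 460/530 nm emission ratio gave gain-of-signal activity relative to DMSO.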

[2] = TOX21_p53_BLA_p3_viability: Viability Assessment in the Tox21 HCT-116 p53 Agonism Beta-lactamase Assay, Phase 3 (AID 2283593);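 also: cells exposed to compound for 16 h before reading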
Method in brief: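 HCT-116 cells (4000/well) rested 5 h at 37C, then got DMSO compounds by pin tool (217-fold dilution) for 16 h at 37C, 5% CO2. After the bla read, CellTiter-Glo was added and luminescence read at 30 min, room temperature.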

[3] = target: Cellular tumor antigen p53 (Homo sapiens) (UniProt P04637); assay: TOX21_p53_BLA_p3_ratio: Tox21 HCT-116 p53 Agonism Beta-lactamase Assay, Ratio, Phase 3 (AID 2283596)
Method in brief: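 HCT116 p53-bla cells (4000/well) given compound in DMSO (217-fold dilution) after 5 h, incubated 16 h at 37C. CCF4-AM substrate 2 h at room temperature; 460/530 nm emission ratio, gain fitted against DMSO.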

[4] = TOX21_p53_BLA_p4_viability: Viability Assessment in the Tox21 HCT-116 p53 Agonism Beta-lactamase Assay, Phase 4 (AID 2283597);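 also: hits lower the luminescence signal meaning cytotoxicity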
Method in brief: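 HCT116 p53-bla cells (4000/well) rested 5 h at 37C, then received compounds in DMSO (217-fold dilution) for 16 h at 37C, 5% CO2. CellTiter-Glo was added after the CCF4-AM read, and luminescence was read after 30 min at room temperature.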

[5] = target: Cellular tumor antigen p53 (Homo sapiens) (UniProt P04637); assay: TOX21_p53_BLA_p5_ratio: Tox21 HCT-116 p53 Agonism Beta-lactamase Assay, Ratio, Phase 5 (AID 2283599)
Method in brief: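 HCT-116 cells carrying a p53-inducible beta-lactamase reporter were seeded at 4000 cells/well and dosed after 5 h with compound in DMSO (217-fold dilution). After 16 h at 37C, CCF4-AM substrate was added for 2 h, and the 460/530 nm emission ratio was scored as gain-of-signal versus DMSO.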

[6] = target: Cellular tumor antigen p53 (Homo sapiens) (UniProt P04637); assay: TOX21_p53_BLA_p4_ratio: Tox21 HCT-116 p53 Agonism Beta-lactamase Assay, Ratio, Phase 4 (AID 2283601)
Method in brief: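 HCT116 cells carrying an inducible beta-lactamase reporter were plated at 4000 cells/well, rested 5 h, then exposed to compounds in DMSO (217-fold dilution) for 16 h at 37C. CCF4-AM substrate was loaded 2 h at room temperature; 460/530 nm emission ratio scored gain-of-signal versus DMSO.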

[7] = Tanguay_ZF_120hpf_MORT_legacy: (Legacy) Oregon State University Tanguay Lab 120 Hour Post-fertilization zebrafish Assay for Mortality (AID 2283633);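 as to AC50: fitted as increase in binary mortality versus DMSO negative control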
Method in brief: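 Dechorionated Tropical 5D wild-type zebrafish embryos, one per well from 6 hpf, were statically exposed at 28C in the dark until 120 hpf (0.64% DMSO final). Mortality was scored as present/absent by brightfield microscopy, fitted positively versus DMSO.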

[8] = Tanguay_ZF_120hpf_YSE_legacy: (Legacy) Oregon State University Tanguay Lab 120 Hour Post-fertilization zebrafish Assay for Yolk Sac Edema (AID 2283634);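 as to AC50: actives raise the incidence of yolk sac edema above the DMSO baseline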
Method in brief: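 Tropical 5D wild-type embryos, dechorionated with pronase at 4 hpf, were exposed singly from 6 hpf to 120 hpf under static, sealed, dark conditions at 28C with 0.64% DMSO final. Yolk sac edema was scored present/absent by brightfield microscopy.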

[9] = Tanguay_ZF_120hpf_AXIS_legacy: (Legacy) Oregon State University Tanguay Lab 120 Hour Post-fertilization zebrafish Assay for Body Axis Malformation (AID 2283635);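 as to AC50: potency for an increased fraction of larvae scored with body axis malformation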
Method in brief: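 Tropical 5D wild-type zebrafish embryos, dechorionated with pronase at 4 hpf, were placed singly in wells at 6 hpf and exposed statically to test chemical (0.64% DMSO final) at 28C until 120 hpf, then scored by brightfield for body axis defects.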

[10] = TOX21_p53_BLA_p5_viability: Viability Assessment in the Tox21 HCT-116 p53 Agonism Beta-lactamase Assay, Phase 5 (AID 2283600)
Method in brief: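 Cells were plated at 4000/well, rested 5 h at 37C, then given compounds in DMSO (217-fold dilution) for 16 h at 37C, 5% CO2. Following the CCF4-AM beta-lactamase read, CellTiter-Glo was added and luminescence was read after 30 min at room temperature.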

Measured: AC50

O=C(O)Cc1cc(I)c(Oc2ccc(O)c(I)c2)c(I)c1
active: [1] 899 nM and 4.4 µM | [2] 15.9 µM | [3] 1.64 µM and 8.48 µM | [4] 19 µM and 5.82 µM | [5] 1.95 µM and 16.7 µM | [6] 3.33 µM and 5.61 µM | [9] 0.0871 µM
inactive: [2] | [7] | [8]

CC/C(=C(/CC)c1ccc(O)cc1)c1ccc(O)cc1
inactive: [2] | [4] | [8] | [9]
active: [1] 3.29 µM and 5.64 µM | [3] 11.8 µM and 14 µM | [4] 46 µM | [5] 17.3 µM and 4.28 µM | [6] 38.3 µM and 8.57 µM | [7] 10.8 µM

CCCCCCCC[Si](OCC)(OCC)OCC
inactive: [1] | [3] | [5] | [6] | [7] | [9]

CC1=CC(=O)/C(=C(/C)O)C(=O)O1
not listed: [1] | [2] | [4]
inactive: all other assays above

COc1cc(C(=O)NC2CCN(C)CC2)ccc1Nc1ncc2c(n1)N(C1CCCC1)CC(F)(F)C(=O)N2C
inactive: [8]
active: [3] 70.1 µM | [4] 42.9 µM | [5] 0.00396 µM | [6] 0.00404 µM | [7] 24.4 µM | [9] 9.69 µM

Clc1cc(Cl)c2c(c1)N=C1CCCCCN1C2
active: [8] 21.5 µM | [9] 7.43 µM
not listed: [1] | [10]
inactive: all other assays above

CN(C[C@@H](CC[N+]12CCC(C3CCCCC3)(CC1)CC2)c1ccc(Cl)c(Cl)c1)C(=O)c1cc(C(F)(F)F)cc(C(F)(F)F)c1
active: [3] 87 µM | [4] 14.8 µM | [5] 77.8 µM | [10] 46.8 µM | [6] 27.5 µM | [7] 25.5 µM
inactive: [8] | [9]

CCN(Cc1cccnc1)C(=O)c1cccc(Cl)c1[C@]1(C)C(=O)N(Cc2ccc(OC)cc2OC)c2ccc(Cl)cc21
inactive: [4] | [8] | [9]
active: [3] 40.9 µM | [5] 52.1 µM | [6] 44.5 µM | [7] 6.06 µM

O=c1c(-c2ccc(O)cc2)coc2cc(O)cc(O)c12
active: [7] 26.1 µM
not listed: [1] | [2] | [10]
inactive: all other assays above

CO[C@H]1/C=C/O[C@@]2(C)Oc3c(C)c(O)c4c(O)c(c(/C=N/N5CCN(C)CC5)c(O)c4c3C2=O)NC(=O)/C(C)=C\C=C\[C@H](C)[C@H](O)[C@@H](C)[C@@H](O)[C@@H](C)[C@H](OC(C)=O)[C@@H]1C
not listed: [1] | [2] | [10]
inactive: all other assays above

CC(C)(c1cc(Br)c(O)c(Br)c1)c1cc(Br)c(O)c(Br)c1
active: [2] 55.7 µM and 52.9 µM and 46 µM | [3] 50.4 µM and 63.7 µM and 58.5 µM | [4] 34.3 µM and 46 µM | [5] 67.7 µM and 76.3 µM and 65.8 µM | [6] 58.8 µM and 71.4 µM and 63.2 µM | [7] 4.89 µM
inactive: [8] | [9]

CCN(CC)C(=O)c1cc(S(=O)(=O)Cc2ccccc2)c(N2CCC(c3ccccc3)CC2)cc1N(CC)CCN(C)C
inactive: [3] | [5] | [8]
active: [4] 17.9 µM and 25.1 µM | [6] 32.6 µM and 42.6 µM | [7] 11.7 µM | [9] 18.2 µM

CCO[Si](CCCNC(N)=O)(OCC)OCC
inactive: [3] | [5] | [6] | [7] | [9]

O=c1[nH]sc2ccccc12
inactive: [3] | [4] | [5] | [6] | [7] | [8]

c1ccc2n[nH]nc2c1
not listed: [1] | [2]
inactive: all other assays above

CCCCCCCCOC(=O)c1cc(O)c(O)c(O)c1
inactive: [8] | [9]
active: [3] 36.8 µM | [4] 32.9 µM | [5] 63.3 µM | [6] 62.6 µM | [7] 8.13 µM

O=C(O)Cn1c(=O)n(Cc2ccc(Br)cc2F)c(=O)c2ccc(Cl)cc21
not listed: [1] | [2] | [3]
inactive: all other assays above

CCCCCCCCN(C)CCCCCCCC
inactive: [3] | [4] | [6] | [7] | [8] | [9]

COCC(C)OCC(C)OCC(C)O (configuration not stated)
inactive: [7] | [8] | [9]

C[C@]12CC[C@@H]3c4ccc(O)cc4CC[C@H]3[C@@H]1CC[C@H]2O
active: [3] 67.5 µM and 15.8 µM | [5] 73.4 µM and 16.7 µM | [6] 26.2 µM
not listed: [1] | [10]
inactive: all other assays above

Reference: PubChem BioAssay (EPA / NIEHS)
